Reference: PubChem BioAssay AID1159580 (chemical genetic matrix, 2015)
Where “and” joins values, the source holds several entries; their conditions need not be identical. Equal entries are not always repeated. Out of some 5,500 compounds screened, about 2,000 (36%) were called active. About 18% were inconclusive and are not listed. Cut-off read from the data, not from the text of the source: active = normalized growth mostly below about 0.91 (no sharp cut-off); inconclusive = no clear call, values can overlap the other calls; inactive = mostly above about 0.92. The list shows a part of the results.

Test: chemical genetic growth profiling, strain panel (AID 1159580);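 note: tested at 20 µM; growth read once vehicle control cultures reached saturation at 30 °C; 1 = growth at the plate median or of vehicle wells; lower values mean less growth of the strain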
Conditions: S. cerevisiae deletion strains, growth OD

Measured: normalized growth

C[N+](C)(C)CCOC(N)=O
inactive: locus YAL013W, strain DEP1, hits give low values 1.01 | locus YAL021C, strain ccr4, hits give low values 1.03 | locus YAL026C, strain drs2, hits give low values 1.01 | locus YAL030W, strain snc1, hits give low values 1.01 | locus YAL040C, strain CLN3, hits give low values 1.05 | locus YBL061C, strain skt5, hits give low values 1.03 | locus YBR009C, strain hhf1, hits give low values 0.997 | locus YBR021W, strain FUR4, hits give low values 1.06 | locus YBR023C, strain chs3, hits give low values 1.02 | locus YBR171W, strain sec66, hits give low values 1.02 | locus YBR229C, strain ROT2, hits give low values 1.01 | locus YBR231C, strain swc5, hits give low values 1.02 | locus YBR279W, strain paf1, hits give low values 1.01 | locus YCL011C, strain gbp2, hits give low values 1.01 | locus YCL016C, strain dcc1, hits give low values 1.03 | locus YCL029C, strain bik1, hits give low values 0.973 | locus YCL061C, strain MRC1 (second series), hits give low values 0.987 | locus YCL069W, strain vba3, hits give low values 1.03 | locus YCR088W, strain abp1, hits give low values 1.01 | locus YDL005C, strain med2, hits give low values 1.03 | locus YDL035C, strain GPR1, hits give low values 1.04 | locus YDL040C, strain nat1, hits give low values 1.02 | locus YDL074C, strain BRE1, hits give low values 0.995 | locus YDL101C, strain DUN1, hits give low values 0.986 | locus YDL185W, strain tfp1, hits give low values 0.953 | locus YDL192W, strain arf1, hits give low values 0.976 | locus YDR001C, strain nth1, hits give low values 1.02 | locus YDR069C, strain doa4, hits give low values 1.01 | locus YDR101C, strain arx1, hits give low values 1 | locus YDR137W, strain rgp1, hits give low values 1.04 | locus YDR150W, strain NUM1, hits give low values 1.01 | locus YDR159W, strain sac3, hits give low values 1.02 | locus YDR162C, strain NBP2, hits give low values 1.03 | locus YDR195W, strain ref2 1.06 | locus YDR297W, strain sur2, hits give low values 1.02 | locus YDR318W, strain mcm21, hits give low values 0.987 | locus YDR334W, strain swr1, hits give low values 1.02 | locus YDR335W, strain msn5, hits give low values 1.03 | locus YDR388W, hits give low values 0.984 | locus YDR392W, strain spt3, hits give low values 1.02 | locus YDR502C, strain sam2, hits give low values 0.99 | locus YEL003W, strain gim4, hits give low values 1.02 | locus YEL037C, strain rad23, hits give low values 1.02 | locus YEL061C, strain CIN8 (second series), hits give low values 1.01 | locus YEL061C, strain CIN8, hits give low values 1 | locus YER002W, strain NOP16, hits give low values 0.986 | locus YER015W, strain faa2, hits give low values 1.03 | locus YER016W, strain bim1, hits give low values 1.01 | locus YER110C, hits give low values 0.944 | locus YER111C, strain swi4, hits give low values 1.03 | locus YER155C, strain BEM2 (second series), hits give low values 1.03 | locus YER155C, strain BEM2, hits give low values 0.991 | locus YER167W, strain BCK2, hits give low values 1.01 | locus YFR010W, strain ubp6, hits give low values 1.02 | locus YGL078C, strain dbp3, hits give low values 0.986 | locus YGL086W, strain mad1, hits give low values 1 | locus YGL167C, strain pmr1, hits give low values 1.03 | locus YGL173C, strain kem1, hits give low values 1.02 | locus YGL227W, strain vid30, hits give low values 1.01 | locus YGL240W, strain doc1, hits give low values 1.02 | locus YGL248W, strain PDE1, hits give low values 1.01 | locus YGL253W, strain hxk2, hits give low values 1.02 | locus YGR078C, strain PAC10, hits give low values 0.992 and 0.993 | locus YGR135W, strain pre9, hits give low values 0.978 | locus YGR252W, strain gcn5, hits give low values 1.07 | locus YHR013C, strain ard1, hits give low values 1.04 | locus YHR027C, strain rpn1, hits give low values 1.01 | locus YHR030C, strain SLT2, hits give low values 1.01 and 0.989 | locus YHR079C, strain IRE1 (second series), hits give low values 0.962 | locus YHR079C, strain IRE1, hits give low values 0.998 | locus YHR094C, strain hxt1, hits give low values 0.976 | locus YHR129C, strain ARP1, hits give low values 1 | locus YHR142W, strain chs7, hits give low values 1.02 | locus YHR200W, strain rpn10, hits give low values 0.979 | locus YIL066C, strain RNR3, hits give low values 1.02 | locus YIL073C, strain SPO22, hits give low values 0.927 | locus YIL125W, strain kgd1, hits give low values 0.986 | locus YIR030C, strain dcg1, hits give low values 0.959 | locus YJL092W, strain hpr5, hits give low values 1.01 | locus YJL095W, strain BCK1 (second series), hits give low values 1.03 | locus YJL095W, strain BCK1, hits give low values 0.981 and 0.988 | locus YJL115W, strain asf1, hits give low values 1.02 | locus YJL129C, strain trk1, hits give low values 1.02 | locus YJL134W, strain LCB3, hits give low values 1 | locus YJL164C, strain tpk1, hits give low values 1.01 | locus YJL166W, strain qcr8, hits give low values 0.992 | locus YJL168C, strain set2, hits give low values 0.986 | locus YJL187C, strain SWE1 (second series), hits give low values 0.986 | locus YJL187C, strain SWE1, hits give low values 1.02 | locus YJR043C, strain POL32, hits give low values 1.05 | locus YJR066W, strain TOR1, hits give low values 0.999 | locus YJR075W, strain HOC1, hits give low values 0.989 | locus YKL009W, strain mrt4, hits give low values 0.957
